# Screening results (PubChem)
# Six1-Eya2 blk: qHTS Assay for Inhibitors of the Six1/Eya2 Interaction; activity change, % (no concentration beside the values); Homeobox protein SIX1 (Homo sapiens) + Protein phosphatase EYA2 (Homo sapiens), …; hit rate 0.56% among 360,000; AID 651725, 2012; AlphaScreen GST-Six1/His-Eya2 binding, biochemical; hits give low values
# Target sequence (O00167 whole entry, looked up): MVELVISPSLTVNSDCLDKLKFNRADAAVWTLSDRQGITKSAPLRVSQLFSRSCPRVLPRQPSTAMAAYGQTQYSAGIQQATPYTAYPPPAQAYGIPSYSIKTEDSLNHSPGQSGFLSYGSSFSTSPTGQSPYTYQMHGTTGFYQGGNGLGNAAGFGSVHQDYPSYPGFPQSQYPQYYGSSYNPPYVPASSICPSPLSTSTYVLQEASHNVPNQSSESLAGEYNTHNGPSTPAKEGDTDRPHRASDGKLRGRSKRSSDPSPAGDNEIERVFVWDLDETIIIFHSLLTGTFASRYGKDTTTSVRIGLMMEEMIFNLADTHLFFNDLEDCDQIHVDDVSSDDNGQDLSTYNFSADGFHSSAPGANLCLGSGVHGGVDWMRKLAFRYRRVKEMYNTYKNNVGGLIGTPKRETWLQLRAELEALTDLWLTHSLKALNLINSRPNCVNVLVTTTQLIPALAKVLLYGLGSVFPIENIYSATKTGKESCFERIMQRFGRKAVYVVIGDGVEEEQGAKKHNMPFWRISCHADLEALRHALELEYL
# Target sequence (Q15475 whole entry, looked up): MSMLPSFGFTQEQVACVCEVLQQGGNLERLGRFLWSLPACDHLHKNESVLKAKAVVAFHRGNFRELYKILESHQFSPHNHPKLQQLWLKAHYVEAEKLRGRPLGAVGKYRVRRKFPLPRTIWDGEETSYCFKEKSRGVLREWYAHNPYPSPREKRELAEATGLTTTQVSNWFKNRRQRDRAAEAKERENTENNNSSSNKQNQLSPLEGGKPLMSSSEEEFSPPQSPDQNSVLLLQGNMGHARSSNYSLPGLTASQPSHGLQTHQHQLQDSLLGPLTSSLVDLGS
#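 AlphaScreen with GST-Six1 and His-Eya2 (5X mix: 250 nM and 500 nM), glutathione donor and nickel acceptor beads; buffer 50 mM Tris pH 8.0, 300 mM NaCl, 1 mM TCEP; 1 h at 37 C in the dark.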
# pAkt inh: HTS Assay for Inhibitors of Akt Phophorylation: Primary Screen; hit rate 0.32% among 360,000; Neuro2A IGF-stimulated pAkt S473 HTRF, 20 min; hits give low values; activity change, % for hits at 50 µM; in the data active means activity change below about -80%; inconclusive means mostly about -51% to -80%
#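 Single-point screen (50 µM final compound) in Neuro2A cells stimulated 20 min with 6 nM IGF at 37 deg C. After lysis, Ser473-phosphorylated Akt read by HTRF (ex 330 nm, em 615/665 nm) as the 665/615 ratio.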
# CCT chaperon mod: High-Throughput Screening for Modulators of Cytosolic Chaperonin Activity | hit rate 0.3% among 360,000 | purified chaperonin ATPase assay, HTRF ADP detection, 30 min | activity change, % (test concentration not listed), hits read low; in the data active means activity change below about -30%
#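 TRiC at 40 or 20 nM final (batch-dependent) in 30 mM Tris pH 7.4, 100 mM KCl, 5 mM MgCl2, 1 mM DTT, with compound at single 76 uM and 10 uM ATP, 30 min at 37 deg C. ADP detected by HTRF Transcreener, 665/615 ratio.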
# CtBP-E1A inh: qHTS Assay for Inhibitors of the CtBP/E1A Interaction | CtBP / adenovirus E1A interaction (AlphaScreen) | AlphaScreen GST-E1A/His-CtBP binding, 1536-well; hits give low values | activity change, % (concentration not given with the values) | hit rate 0.49% among 340,000 | AID 651724, 2012
#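 AlphaScreen with 125 nM GST-E1A and 125 nM His-CtBP (5X stocks) in Tris pH 8.0, 300 mM NaCl, BSA, Tween 20, TCEP. Compounds preincubated 2 h at 37 deg C, then glutathione donor/nickel acceptor beads added for 1 h at 37 deg C in dark.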
# Starred values were filed as active, the others as inactive; i = inactive; ? = inconclusive; / = not tested or not shown. Shown are actives, neighbours in structure and some others; about 1.3% of the full set was active somewhere. Unless noted, no stated cut-off is given here; in the data, active means activity change below about -65%; inconclusive means mostly about -30% to -63%; inactive means weaker than that. On the % scale 0 is the no-effect control and ±100 the full control effect.
SMILES,Six1-Eya2 blk,pAkt inh,CCT chaperon mod,CtBP-E1A inh
COc1cc(C2NC(=S)NC(C)=C2C(=O)Nc2cc(C)cc(C)c2)ccc1O (stereo not given),0,i,-3,1
Cc1ccc(O)c(/C=N/NC(=O)c2[nH]ncc2Br)c1,-6,i,2,18
CCCCN1C(=O)C(=O)N(CC(=O)Nc2ccccc2C(=O)OCC)C1=O,0,i,-1,-98*
CC(C)n1cnnc1SCC(=O)Nc1cccnc1Cl,9,i,0,/
CCN(CC)C(=O)[C@H]1C[C@H](CC(=O)NCc2ccc(OC)c(OC)c2)C(=O)N2CCc3c([nH]c4ccc(Cl)cc34)[C@]12C,-9,i,1,-9
CCC(=O)N1CCC1(C)C(=O)NS(=O)(=O)c1cccc(C#N)c1 (stereo not given),13,i,-3,7
CC(=O)Nc1ccc(S(=O)(=O)N2CCC(n3cnc4cc(F)ccc43)CC2)cc1,-11,-106%*,1,-9
COc1ccc(NC(=O)N2CCCC2C(=O)Nc2ccc(C)cc2C)cc1 (stereo not given),0,i,-2,6
COc1ccc(/C=C/C(=O)NC(=S)Nc2ccc(S(=O)(=O)Nc3ccc(OC)nn3)cc2)cc1,?,i,1,-77*
CCNC(=O)C1(C)CCCN1Cc1c(F)cccc1F (stereo not given),-12,i,1,0
O=C(Nc1nc(-c2cc(Cl)sc2Cl)cs1)c1ccc(Br)s1,2,i,2,1
COc1cc(C(=O)NCC(c2cccs2)N2CCOCC2)cc(OC)c1OC (stereo not given),4,i,0,5
O=C(COC(=O)COc1ccccc1[N+](=O)[O-])NCc1ccc2c(c1)OCO2,7,i,-1,11
O=C(N/N=C/c1cc(Cl)cc(Cl)c1O)c1ccncc1,-92*,i,0,/
Cc1cc(F)ccc1C(O)c1ncc(-c2ccccc2F)[nH]1 (stereo not given),2,i,-1,-7
O=C(Nc1nccs1)c1ccccn1,-87*,i,-4,?
COc1ccc(OC)c(NC(=O)CSc2nnc(CNC(=O)c3cccs3)o2)c1,-1,i,-2,2
Cc1cc(C)c(C#N)c(SCc2ccc(C#N)cc2)n1,0,-92%*,-2,1
CC1=NN(c2nc3ccccc3[nH]2)C(=O)/C1=C/N(C)C,?,i,2,?
CCn1c(SCC(=O)NCc2ccc3c(c2)OCO3)nnc1-c1ccncc1,1,i,-53*,-5
O=[N+]([O-])c1ccc2[nH]c(O)c(N=NC(=S)Nc3cccnc3)c2c1,-80*,i,-2,-88*
COc1ccc(Nc2nc(-c3c(C)nc4ncccn34)cs2)cc1,?,i,-1,/
Nc1ccc2c(c1)C(=O)c1ccc(N)cc1-2,-22,i,-62*,-27
N#CC1=C(N)Oc2c(ccc3cccnc23)C1c1cccnc1 (stereo not given),-91*,i,1,-92*
Cc1ccc(S(=O)(=O)Oc2ccc(/C=C(/NC(=O)c3ccccc3)C(=O)Nc3ccccc3)cc2)cc1,-4,i,-67*,5
SMILES,Six1-Eya2 blk,pAkt inh,CCT chaperon mod,CtBP-E1A inh
O=C(NCCc1ccccc1F)C1CCC(=O)N(Cc2ccc(Cl)cc2)C1 (stereo not given),7,i,-1,-16
ON=Cc1cccn1-c1ccccc1,-7,i,-4,-1
O=C1CC(c2ccccc2)n2nc(NC(=O)c3ccccn3)nc2N1 (stereo not given),-75*,/,0,?
COc1ccc(C2=NS(=O)(=O)N(C)C(C(=O)N3CCCCC3C)=C2)cc1 (stereo not given),-1,i,-1,0
Cc1nonc1C(=O)N/N=C/c1ccc(O)cc1O,-90*,i,1,/
O=C(Nc1nc(-c2ccccn2)cs1)c1ccc(F)c(S(=O)(=O)N2CCOCC2)c1,-93*,i,2,-93*
CCCCc1cc(=O)oc2cc(C)cc(OCC(=O)NC(Cc3ccc(Cl)cc3)C(=O)O)c12 (stereo not given),-2,i,-60*,-2
COc1ccc(C(=O)NCCCN=C2NS(=O)(=O)c3ccccc32)cc1,-22,i,2,-17
O=C(NNc1ccccn1)C(=O)NNS(=O)(=O)c1ccc(Cl)cc1,-85*,i,-2,?
Cc1c(OCc2ccccc2)c(=O)ccn1Cc1ccc(Cl)cc1,10,-115%*,1,8
O=C(O)COc1ccccc1/C=C1\SC(=S)N(/N=C/c2ccccc2O)C1=O,-29,i,-1,?
COc1cc(N/N=C/c2ccc(N(C)C)cc2)ncn1,-19,i,-1,/
Cc1ccc(S(=O)(=O)N(Cc2cc3cc4c(cc3[nH]c2=O)OCCO4)CC2CCCO2)cc1 (stereo not given),3,-105%*,0,9
S=C1NCN(Cc2ccccc2)CN1,1,i,1,0
Cc1noc(C)c1COc1ccccc1C(=O)N1CCN(S(=O)(=O)c2ccccc2F)CC1,-1,i,2,2
Cc1cccc(CCNc2nc3ccccc3n3nnnc23)c1,0,-87%*,-1,-1
CN(C(=O)COC(=O)c1ccccc1NCCO)C1CCS(=O)(=O)C1 (stereo not given),3,i,-6,5
Cc1cc(=O)[nH]c2c(N=Nc3ccc(O)cc3)c(N)nn12,-77*,i,-1,/
O=C(CN1CCC(NC(=O)c2ccco2)CC1)Nc1ccccc1C(F)(F)F,3,i,1,0
CN1C=CC=C/C1=C1/SC(=S)N(Cc2ccccc2)C1=O,?,i,-62*,-23
O=[N+]([O-])c1cc(/C=N/Nc2nc3ccccc3[nH]2)c(O)cc1O,-97*,i,-2,-99*
COc1ccccc1CC(=O)N1CCN(c2cccc(C(F)(F)F)c2)CC1,-3,i,-34*,3
CC/C(=N\Nc1ccccc1[N+](=O)[O-])c1ccc(O)cc1,?,i,2,-71*
CC1CCC(NC(=O)C2CCN(c3nc4ccccc4s3)CC2)CC1 (stereo not given),2,i,-36*,17
COc1cc2c(cc1OC)-c1cc(NC3CCCCCC3)nc(=O)n1CC2,-71*,i,-2,?
Cc1ccc(S(=O)(=O)/N=C2\C=C(Nc3cccc(C(=O)O)c3)C(=O)c3ccccc32)c(C)c1,?,i,-3,-82*
